# Experimental data taken from article PMC7862700, “An all-to-all approach to the identification of sequence-specific readers for epigenetic DNA modifications on cytosine”.
# Key:
# Assay in all cases: DAPPL (digital affinity profiling via proximity ligation, sequencing); 10 mM Tris-HCl pH 7.5, 50 mM NaCl, 1 mM DTT, 4% glycerol, room temperature, 30 min; GST-TFs on glutathione beads, 16-mer random dsDNA library, 0.1% formaldehyde crosslink after washing; high values mean tight binding
# Conditions in all cases: protein: recombinant; tags: N-terminal GST; dsDNA, one strand shown
# FLI1 = target: T1, FLI1 (Homo sapiens, UniProt Q01543 1-452)
# T1 sequence: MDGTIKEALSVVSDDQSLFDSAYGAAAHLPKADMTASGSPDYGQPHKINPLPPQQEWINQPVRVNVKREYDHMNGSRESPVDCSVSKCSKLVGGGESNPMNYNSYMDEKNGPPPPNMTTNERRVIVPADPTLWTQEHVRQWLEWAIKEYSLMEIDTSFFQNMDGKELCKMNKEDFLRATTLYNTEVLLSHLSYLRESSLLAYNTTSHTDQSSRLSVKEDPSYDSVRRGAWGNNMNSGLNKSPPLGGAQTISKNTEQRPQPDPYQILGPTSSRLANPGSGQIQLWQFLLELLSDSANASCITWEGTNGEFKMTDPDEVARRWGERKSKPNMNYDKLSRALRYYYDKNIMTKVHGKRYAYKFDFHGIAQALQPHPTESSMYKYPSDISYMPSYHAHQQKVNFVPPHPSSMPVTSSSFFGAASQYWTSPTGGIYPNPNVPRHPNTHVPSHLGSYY
# Outline: (§1)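 Human transcription factors carrying a GST fusion were produced in yeast, bound to glutathione beads, tagged with DNA barcodes and pooled together with a tag-only sample. Each pool was held with 200 nmole of a random double-stranded 16-mer DNA library in Tris/NaCl/DTT/glycerol buffer for 30 min at room temperature, then washed, crosslinked in 0.1% formaldehyde, proximity-ligated with BsaI/T4 ligase (1 h, 37 °C), PCR-amplified and sequenced on an Illumina NextSeq500. Binding signal is the read frequency of each hexamer for a given factor divided by its frequency in the tag-only sample.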
# ELK1 = target: T2, ELK1 (Homo sapiens, UniProt P19419 1-428)
# T2 sequence: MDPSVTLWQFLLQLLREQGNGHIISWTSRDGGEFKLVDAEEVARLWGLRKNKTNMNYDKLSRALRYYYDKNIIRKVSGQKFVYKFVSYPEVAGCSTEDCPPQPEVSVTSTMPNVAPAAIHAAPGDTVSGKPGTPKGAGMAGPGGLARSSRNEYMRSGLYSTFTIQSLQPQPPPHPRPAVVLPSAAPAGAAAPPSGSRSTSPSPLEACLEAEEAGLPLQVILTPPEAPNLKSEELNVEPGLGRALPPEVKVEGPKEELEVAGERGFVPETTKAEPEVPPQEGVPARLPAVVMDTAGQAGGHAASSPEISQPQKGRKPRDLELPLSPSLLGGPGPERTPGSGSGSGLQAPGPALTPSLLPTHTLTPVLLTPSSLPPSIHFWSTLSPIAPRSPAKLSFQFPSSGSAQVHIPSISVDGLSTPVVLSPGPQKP
# Outline: as §1
# GABPA = target: T3, GABPA (Homo sapiens, UniProt Q06546 1-454)
# T3 sequence: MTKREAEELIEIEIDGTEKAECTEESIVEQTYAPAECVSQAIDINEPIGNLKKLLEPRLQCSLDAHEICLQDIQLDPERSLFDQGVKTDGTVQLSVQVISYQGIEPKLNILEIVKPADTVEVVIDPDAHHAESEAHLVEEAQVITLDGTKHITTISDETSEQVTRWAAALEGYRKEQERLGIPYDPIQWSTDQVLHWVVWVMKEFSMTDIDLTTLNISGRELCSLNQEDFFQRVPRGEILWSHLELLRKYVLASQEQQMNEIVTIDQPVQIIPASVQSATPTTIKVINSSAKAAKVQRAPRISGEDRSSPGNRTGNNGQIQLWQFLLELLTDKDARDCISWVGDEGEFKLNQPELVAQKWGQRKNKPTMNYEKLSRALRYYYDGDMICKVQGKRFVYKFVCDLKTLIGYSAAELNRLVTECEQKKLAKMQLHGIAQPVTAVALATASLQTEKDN
# Outline: as §1
# ERG = target: T4, ERG (Homo sapiens, UniProt P11308 1-479)
# T4 sequence: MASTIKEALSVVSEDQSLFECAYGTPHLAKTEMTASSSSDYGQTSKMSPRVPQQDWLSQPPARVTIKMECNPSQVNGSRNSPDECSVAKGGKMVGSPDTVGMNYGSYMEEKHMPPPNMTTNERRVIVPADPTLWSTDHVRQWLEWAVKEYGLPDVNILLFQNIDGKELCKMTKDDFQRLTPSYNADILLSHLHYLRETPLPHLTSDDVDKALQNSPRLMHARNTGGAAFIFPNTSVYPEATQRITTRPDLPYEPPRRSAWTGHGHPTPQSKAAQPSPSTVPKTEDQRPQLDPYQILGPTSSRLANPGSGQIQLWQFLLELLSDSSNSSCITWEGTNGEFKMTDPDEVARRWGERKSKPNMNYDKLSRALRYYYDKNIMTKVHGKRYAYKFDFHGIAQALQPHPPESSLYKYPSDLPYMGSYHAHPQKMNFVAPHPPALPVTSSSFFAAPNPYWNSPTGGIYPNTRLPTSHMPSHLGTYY
# Outline: as §1
# ELF1 = ELF1 (Homo sapiens, UniProt P32519 1-619)
# ELF1, sequence (P32519 whole entry): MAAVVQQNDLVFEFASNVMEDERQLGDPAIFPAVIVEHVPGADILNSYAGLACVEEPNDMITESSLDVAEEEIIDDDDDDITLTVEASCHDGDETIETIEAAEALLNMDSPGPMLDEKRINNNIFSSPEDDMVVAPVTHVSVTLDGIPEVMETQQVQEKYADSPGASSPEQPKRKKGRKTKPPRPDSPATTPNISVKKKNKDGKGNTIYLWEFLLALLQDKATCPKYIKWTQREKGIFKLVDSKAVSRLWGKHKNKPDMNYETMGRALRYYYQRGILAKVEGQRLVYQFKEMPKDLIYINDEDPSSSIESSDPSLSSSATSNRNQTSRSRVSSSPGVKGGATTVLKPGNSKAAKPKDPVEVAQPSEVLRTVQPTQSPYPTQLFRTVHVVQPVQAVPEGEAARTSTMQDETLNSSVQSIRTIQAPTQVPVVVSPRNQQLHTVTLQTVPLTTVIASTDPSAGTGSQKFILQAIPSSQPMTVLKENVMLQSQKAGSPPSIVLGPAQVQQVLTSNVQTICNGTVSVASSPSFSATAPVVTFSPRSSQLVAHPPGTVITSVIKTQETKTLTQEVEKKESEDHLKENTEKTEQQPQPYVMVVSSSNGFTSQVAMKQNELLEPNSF
# Outline: as §1
# EHF = target: T5, EHF (Homo sapiens, UniProt Q9NZC4 1-300)
# T5 sequence: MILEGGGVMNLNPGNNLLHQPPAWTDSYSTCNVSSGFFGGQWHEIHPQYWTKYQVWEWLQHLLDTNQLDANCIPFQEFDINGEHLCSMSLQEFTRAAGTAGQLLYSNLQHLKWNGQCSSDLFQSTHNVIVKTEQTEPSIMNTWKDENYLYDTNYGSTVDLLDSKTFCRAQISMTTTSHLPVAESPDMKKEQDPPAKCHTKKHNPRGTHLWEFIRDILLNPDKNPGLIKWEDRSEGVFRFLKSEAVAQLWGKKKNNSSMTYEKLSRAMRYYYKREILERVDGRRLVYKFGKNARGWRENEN
# Outline: as §1
# SPI1 = SPI1 (Homo sapiens, UniProt P17947 1-270)
# Outline: as §1
# SPIB = SPIB (Homo sapiens, UniProt Q01892 1-262)
# SPIB, sequence (Q01892 whole entry): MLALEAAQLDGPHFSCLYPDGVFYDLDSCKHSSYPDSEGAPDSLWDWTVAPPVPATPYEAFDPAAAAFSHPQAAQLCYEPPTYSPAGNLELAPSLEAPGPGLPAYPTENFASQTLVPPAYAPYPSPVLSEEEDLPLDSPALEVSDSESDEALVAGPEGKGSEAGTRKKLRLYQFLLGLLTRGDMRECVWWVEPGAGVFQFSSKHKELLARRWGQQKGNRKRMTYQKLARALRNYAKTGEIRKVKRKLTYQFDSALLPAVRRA
# Outline: as §1
# ELK3 = target: T6, ELK3 (Homo sapiens, UniProt P41970 1-407)
# T6 sequence: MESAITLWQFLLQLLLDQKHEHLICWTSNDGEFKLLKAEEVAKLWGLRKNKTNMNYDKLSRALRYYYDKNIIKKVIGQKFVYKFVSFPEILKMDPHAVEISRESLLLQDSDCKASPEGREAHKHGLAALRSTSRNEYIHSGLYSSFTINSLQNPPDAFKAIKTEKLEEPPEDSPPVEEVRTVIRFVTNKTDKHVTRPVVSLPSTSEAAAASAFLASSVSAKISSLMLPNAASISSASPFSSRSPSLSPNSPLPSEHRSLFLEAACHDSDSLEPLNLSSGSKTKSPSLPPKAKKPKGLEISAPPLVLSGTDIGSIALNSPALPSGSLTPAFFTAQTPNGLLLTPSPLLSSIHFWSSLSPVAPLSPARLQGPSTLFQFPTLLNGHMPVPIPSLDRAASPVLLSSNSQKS
# Outline: as §1
sequence,measurement,setting,value
CTCTCC,binding signal,FLI1,"1.35 fold enrichment (6-mer frequency, TF over GST control)"
same,binding signal,ELK1,"1.33 fold enrichment (6-mer frequency, TF over GST control)"
same,binding signal,GABPA,"1.37 fold enrichment (6-mer frequency, TF over GST control)"
same,binding signal,ERG,"1.22 fold enrichment (6-mer frequency, TF over GST control)"
same,binding signal,ELF1,"1.4 fold enrichment (6-mer frequency, TF over GST control)"
same,binding signal,EHF,"1.34 fold enrichment (6-mer frequency, TF over GST control)"
same,binding signal,SPI1,"1.41 fold enrichment (6-mer frequency, TF over GST control)"
same,binding signal,SPIB,"1.35 fold enrichment (6-mer frequency, TF over GST control)"
same,binding signal,ELK3,"1.37 fold enrichment (6-mer frequency, TF over GST control)"
